# Source: PubChem
# DRD3 antagonist = D3 dopamine receptor (human) antagonism. max response, negative = inhibition, %. D3R cells, DiscoveRx beta-arrestin luminescence, antagonist mode; active compounds read low. hit rate 2.5% among 360,000. AID 652054; in the data active means max response below about -50%; inconclusive means no clear call, values can overlap the other calls; further: on the % scale 0 is the no-effect control and ±100 the full control effect
# Target sequence (P35462 whole entry, looked up): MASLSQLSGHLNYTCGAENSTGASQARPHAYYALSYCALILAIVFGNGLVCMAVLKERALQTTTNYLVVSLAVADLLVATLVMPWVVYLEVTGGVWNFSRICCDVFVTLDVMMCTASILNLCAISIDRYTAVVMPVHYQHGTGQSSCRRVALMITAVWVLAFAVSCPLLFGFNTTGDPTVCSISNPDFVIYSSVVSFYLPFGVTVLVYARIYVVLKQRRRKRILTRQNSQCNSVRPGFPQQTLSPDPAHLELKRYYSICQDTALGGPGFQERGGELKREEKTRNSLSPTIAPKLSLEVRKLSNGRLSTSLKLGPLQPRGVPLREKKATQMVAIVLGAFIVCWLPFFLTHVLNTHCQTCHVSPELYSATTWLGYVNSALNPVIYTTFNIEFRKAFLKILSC
#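 Cells plated overnight at 1500 cells/well, then exposed to library compounds with dopamine controls for 90 minutes at 37 degrees C. DiscoveRx reagent added for 30–60 minutes at room temperature; luminescence read, quantitative HTS format.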
# D3 ag = agonists of human D3 dopamine receptor; P35462; D3R DiscoveRx beta-arrestin cells, luminescence, 90 min; max activation, %; hit rate 0.58% among 410,000; AID 652048; in the data active means max activation above about 30%; further: 0% is about no effect
#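 Agonist-mode cell screen: cells plated at 1500/well and incubated overnight at 37 °C, then exposed to library compounds for 90 min at 37 °C. Detection reagent was added for 30–60 min at room temperature, and luminescence was read.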
# D1 antag = blocks dopamine activation of the human D1 receptor | activity change, negative = inhibition, % at 10 µM | P21728 | HEK293 TREx D1 cells, calcium flux, dopamine EC80; active compounds read low | hit rate 3.2% among 360,000; in the data active means activity change below about -30%; further: on the % scale 0 is the no-effect control and ±100 the full control effect
#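 Using tetracycline-induced force-coupled D1 Hek293 cells and a calcium dye, signals were followed for 180 s after compound, then for 180 s after EC80 dopamine, to detect inhibitors.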
# D1 PAM = potentiators of human D1 dopamine receptor. P21728. HEK293 TREx D1 cells, calcium flux, dopamine EC20 potentiation. potentiation, % at 10 µM. hit rate 0.036% among 360,000. AID 504651; in the data active means potentiation above about 30%; further: 0% is about no effect
# D1 ag = activates the human D1 dopamine receptor; hit rate 1% among 360,000; AID 504660; HEK293 T-REx D1 cells, calcium flux, agonist mode; activation, % at 2 µM; in the data active means activation above about 30%; further: 0% is about no effect
#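 Inducible HEK293 T-REx D1 cells, force-coupled to calcium signalling, were plated at 4000 cells/well with tetracycline and held overnight at 30 C. After no-wash calcium dye loading, compound-evoked calcium rise over 180 s flagged agonists.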
# Starred values were filed as active, the others as inactive; u = inconclusive; x = no result given; ! = not confirmed by another sample. Hits are enriched below; roughly 6.1% of the tested compounds scored in any of these assays.
SMILES,DRD3 antagonist,D3 ag,D1 antag,D1 PAM,D1 ag
CC(C)c1ccc(S(=O)(=O)N2CCC(n3c(C(F)(F)F)nc4cccnc43)CC2)cc1,x,-3,-8,3,3
Cc1cccc(-c2nc3scc(CCNS(=O)(=O)c4ccc5c(c4)OCCO5)n3n2)c1,x,10,x,0,8
CCOc1ccc(C(=O)N2CCC(c3nc4ccccc4o3)CC2)cc1,x,5,-1,-1,-2
COc1cc(Cl)ccc1OC1(C)CCN(Cc2ccc(SC)cc2)C1 (stereo unspecified),-70*,-16,x,x,x
CCNC(=O)CC1C(=O)N(c2ccc(F)cc2)C(=O)N1Cc1ccc(OC)c(OC)c1 (stereo unspecified),x,7,16,-1,-1
CCCNC(=O)c1nnsc1S(=O)c1ccc(Cl)cc1 (stereo unspecified),-78*,-21,20,-1,2
CCN1CCOC(=O)C1CC(=O)Nc1cc(Cl)ccc1OC (stereo unspecified),x,-14,1,2,-1
CN(C)C=Nc1ccccc1C1C=NNC1=O (stereo unspecified),x,x,-34*,-5,1
COc1cc(C)c(/C=C(\C#N)C(=O)Nc2ccc(C)cc2)cc1C(C)C,u,-43,-10,-2,7
CCCCc1nc2ccccc2n1CC(=O)N(COCC)c1c(C)cccc1CC,x,-8,-11,-2,12
COc1cc2c(=O)n(CC3CCCO3)c(=O)n(CC(=O)Nc3cccc(Cl)c3)c2cc1OC (stereo unspecified),21,-6,-44*,-3,0
O=C(CSc1nccn1Cc1ccco1)Nc1cccc(F)c1,-9,-8,0,1,31*!
O=C(Cc1nc2ccccc2[nH]c1=O)c1ccccc1,14,1,-7,-4,52*
CCOC(=O)/C(C)=C1\NC(C)(C)Cc2ccccc21,-1,1,-2,0,3
CCOc1ccc(S(=O)(=O)N2CCN(c3cc(Cl)ccc3Cl)CC2)c2ccccc12,x,5,-4,-3,-1
CC(=O)[C@]1(O)Cc2c(O)c3c(c(O)c2[C@@H](O[C@H]2C[C@H](N)[C@H](O)[C@H](C)O2)C1)C(=O)c1c(O)cccc1C3=O,x,-11,x,x,x
COc1ccc(CCN2C(=O)CN=C2Nc2ccc(F)cc2)cc1OC,-12,-4,-39*,2,0
COC(=O)Cn1c2nc3ccccc3nc2c2cccc(C)c21,14,9,17,-9,0
Cc1cc(F)ccc1-c1cc(C(=O)NCc2ccc(C(F)(F)F)cc2)[nH]n1,u,-16,x,x,x
O=C(CSc1ccccc1)Nc1cccc(S(=O)(=O)N2CCCC2)c1,1,4,-32*,-2,5
O=C(NCC1OCCc2ccccc21)c1ccc(NC(=O)c2ccccc2Cl)cc1 (stereo unspecified),-13,2,-37*,-4,12
O=C1C2CCCCC2C(=O)N1c1ccc(NC2CCN(Cc3ccccc3)CC2)c([N+](=O)[O-])c1 (stereo unspecified),-17,-17,4,7,1
Oc1ccc(Cl)c2cccnc12,-59*,-17,x,x,x
Cc1noc(C)c1COC(=O)c1ccccc1Sc1ccccc1C#N,-18,4,-38*,-10,14
O=C(NCc1ccco1)c1ccc2c(c1)C(=O)c1ccccc1-2,-8,-14,-31*,-4,2
SMILES,DRD3 antagonist,D3 ag,D1 antag,D1 PAM,D1 ag
O=C(Cc1cccs1)Nc1ccc(Cl)c(S(=O)(=O)N2CCOCC2)c1,0,-2,-33*,1,15
Cn1ccnc1SCC(=O)Nc1cc(Cl)ccc1Cl,x,8,12,-4,0
Fc1ccc(C2=CC(c3ccco3)n3ncnc3N2)cc1 (stereo unspecified),3,2,-8,3,12
O=c1c2[nH]c3ccsc3c2cnn1Cc1ccccc1F,x,x,21,-7,1
O=C(CC1C(=O)N(c2ccccc2)C(=O)N1Cc1ccco1)Nc1ccccc1 (stereo unspecified),7,-2,-44*,-1,1
O=C(CSc1nc(C(F)(F)F)cc(=O)[nH]1)N1CCCCCC1,-2,4,-11,-7,1
CCN1CCC(N(Cc2ccc3c(c2)OCO3)C(=O)Nc2ccccc2OC)CC1,x,-9,0,1,2
CCOc1ccccc1N1CC(c2nc3ccccc3n2CCOc2ccccc2OC)CC1=O (stereo unspecified),x,-2,2,1,29
COc1ccccc1CNC(=O)C1CCC(=O)N(CCCN2CCCC2=O)C1 (stereo unspecified),6,3,-23,-8,3
O=[N+]([O-])c1cccc(C2NCC(c3ccccc3Cl)c3c2[nH]c2ccccc32)c1 (stereo unspecified),-64*,-12,-9,-5,0
C=CCSc1cc(C)nc2c(-c3ccc(Cl)cc3)c(C)nn12,20,38*,9,4,3
COc1ccc(/C=C/c2ccccc2)cc1[C@H]1[C@H]2C=CC[C@@H](C)[C@@H]2C(=O)N1Cc1ccccc1,-53*,-22,-4,4,3
COc1ccc(C2C(=O)N(C3CCCCCC3)CC(=O)N2CCc2ccccc2)cc1 (stereo unspecified),x,28,14,-1,-3
c1ccc(-c2csc(Nc3ccccn3)n2)cc1,-6,3,-19,-3,4
COCCCNCCCCOc1ccc(OCc2ccccc2)cc1,-11,-2,-18,-4,35*
CC(C)CCn1c(-c2nonc2N)nc2ccccc21,-51*,1,-33*,-5,2
COc1cc(F)ccc1-c1cc(C(=O)NCc2cccc(Cl)c2)[nH]n1,u,-10,x,x,x
COc1ccc(CCC(=O)NCc2ccc3c(c2)CCN3C(=O)c2cccc(C)c2)cc1,x,15,-1,5,-1
CCCCCCc1cc2cc(S(=O)(=O)c3ccc(F)c(Cl)c3)c(=O)oc2cc1O,30,69*,-10,-5,51*
CN(C)S(=O)(=O)N1CCC(Oc2ccc(C(=O)N3CCCCCC3)cc2)CC1,-2,3,x,x,x
CCN(CC)C(=O)[C@H]1CC(CC(=O)NCCc2ccccn2)C(=O)N2CCc3c([nH]c4ccc(OC)cc34)[C@]12C (stereo partly specified),-19,-33,x,x,x
CCCC(=O)C1=C(O)C(C(=O)OC)C(C)(C)CC1=Nc1ccccc1 (stereo unspecified),u,0,-46*,-3,1
O=C(c1ccc2c(c1)OCO2)C1CCCN(Cc2ccccc2OC(F)F)C1 (stereo unspecified),-63*,-16,-6,-6,4
